# Sampled rows, rich in hits. Any-hit rate of the full collection: about 2.9%.
# 12-LOX inh – Primary qHTS assay for inhibitors of human arachidonate 12S-lipoxygenase (ALOX12): Round 2; purified 12hLO, xylenol orange hydroperoxide absorbance; Potency, µM (series often up to 108 µM), inactives show at the highest dose activity change, negative = inhibition, most hits filed as inhibitors; 580,000 compounds, 1.1% hits; AID 1671190, 2021; note: potency is the fitted concentration of half-maximal effect; % is set by controls: 0 for no effect and ±100 for the full control effect
#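 Hydroperoxide product was detected by ferrous iron/xylenol orange as the 573 to 405 nm absorbance ratio. Arachidonic acid at 40 uM (final) was turned over for 30 min at room temperature by 150 nM human 12hLO, pH 7.0 Hepes buffer, after 15 min compound preincubation.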
# POLI inh – qHTS for Inhibitors of Polymerase Iota. 390,000 compounds, 1% hits. Pol iota fluorescent replication assay, 10 min. Potency, µM (titrated, usually from 115 µM), without a hit: top-dose activity, negative = inhibition, hits mostly inhibitors. DNA polymerase iota (Homo sapiens), Q9UNA4. AID 588590, 2011; note: potency is the fitted concentration of half-maximal effect
#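 Fluorescent replication assay read twice, at 0 min and 10 min after adding 50 nM (final) substrate. Enzyme (10 nM) and compounds were first incubated 15 min at room temperature; enzyme-free buffer wells were negative controls.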
# POLH inh – qHTS for Inhibitors of Polymerase Eta; DNA polymerase eta (Homo sapiens), Q9Y253; recombinant Pol eta, fluorescent DNA replication assay; Potency, µM (highest dose often 114 µM), for inactives: at the top dose activity change, negative = inhibition, usual class: inhibitors; 390,000 compounds, 1.2% hits; note: potency is the fitted concentration of half-maximal effect; % is set by controls: 0 for no effect and ±100 for the full control effect
#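 Pol eta at 10 nM preincubated with compounds 15 min at room temperature; reaction started with fluorescent substrate (50 nM final) and read kinetically at 0 and 10 min.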
# PI5P4K alpha inh – qHTS for Inhibitors of phosphatidylinositol 5-phosphate 4-kinase (PI5P4K). Phosphatidylinositol 5-phosphate 4-kinase type-2 alpha (Homo sapiens), P48426. PI5P4Kalpha enzyme, ADP-Glo luminescence, 60 min; stronger effect = lower value. max response, %. 330,000 compounds, 1.2% hits. AID 652105, 2013; active = max response of -50% or lower; inconclusive = between -30% and -50%; inactive = -30% or higher; note: value at the top dose of about 77 µM; % is set by controls: 0 for no effect and ±100 for the full control effect
# Target sequence (P48426 whole entry, looked up): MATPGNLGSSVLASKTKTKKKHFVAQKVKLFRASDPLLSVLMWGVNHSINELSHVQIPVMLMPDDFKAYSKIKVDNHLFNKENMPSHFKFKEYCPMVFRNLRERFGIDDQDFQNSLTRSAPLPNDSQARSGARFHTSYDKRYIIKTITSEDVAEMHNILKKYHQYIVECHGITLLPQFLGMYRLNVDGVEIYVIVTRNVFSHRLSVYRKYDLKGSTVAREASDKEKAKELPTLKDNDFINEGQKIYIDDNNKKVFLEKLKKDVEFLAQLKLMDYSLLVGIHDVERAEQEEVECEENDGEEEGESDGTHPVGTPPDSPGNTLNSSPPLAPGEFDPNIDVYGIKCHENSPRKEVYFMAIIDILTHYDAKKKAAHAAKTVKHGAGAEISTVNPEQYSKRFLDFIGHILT
#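 Luminescence from ADP-Glo served as readout of PI5P4Kalpha activity in a qHTS format. Reaction: enzyme, substrate, compound, ATP at 5 microM final, 60 min at RT.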
# POLB inh – qHTS Assay for Inhibitors of DNA Polymerase Beta. 340,000 compounds, 1.3% hits. Potency, µM (highest dose often 114 µM), inactives show at the top dose activity change, negative = inhibition, actives largely listed as inhibitors. P06746. Pol beta primer extension/strand displacement, fluorescence kinetic; note: potency is the fitted concentration of half-maximal effect; % is set by controls: 0 for no effect and ±100 for the full control effect
#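 Curves were derived by four-parameter Hill fits of normalized qHTS data. The kinetic fluorescent primer-extension read was taken at 0 and 10 min after 50 nM substrate, following a 15 min room-temperature preincubation of 10 nM enzyme with compounds.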
# Pol kappa inh – qHTS for Inhibitors of Polymerase Kappa | DNA polymerase kappa (Homo sapiens), Q9UBT6 | purified Pol kappa, fluorescent DNA synthesis assay, 10 min | Potency, µM (titrated, usually from 107 µM), for the others: at the highest dose activity, negative = inhibition, hits mostly inhibitors | 400,000 compounds, 0.53% hits | AID 588579, 2011; note: potency is the fitted concentration of half-maximal effect; % is set by controls: 0 for no effect and ±100 for the full control effect
#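 10 nM Pol kappa preincubated 15 min at room temperature with compounds, then reaction started with substrate at 50 nM final. Fluorescence read kinetically at 0 and 10 min; buffer-only wells served as negative control.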
# Starred values were filed as active, the others as inactive; ? = inconclusive; nt = no result shown; ! = not active in a repeat; [ ] = remark or other dose. Unless noted, calls come from the whole dose curve; as a rule, active = well fitted inhibition curve with a large enough effect; inconclusive = small, poorly fitted or top-dose-only effect, or another doubt; inactive = no such curve, though single readings can be large or run the other way.
SMILES,12-LOX inh,POLI inh,POLH inh,PI5P4K alpha inh,POLB inh,Pol kappa inh
O=c1c2ccccc2sc2ccccc12,?,116.3%,8.9%,6.6,nt,-6.2%
O=[N+]([O-])c1ccc(C=Nc2ccccc2)cc1,-5.6%,nt,nt,-0.8,nt,nt
CCN(CC)c1ccc2nnc(CCC(=O)N3CCC4(CC3)OCCO4)n2n1,13.7%,nt,nt,nt,nt,nt
O=[N+]([O-])c1ccc(-c2c[nH]c(=S)[nH]2)cc1,?,?,39.8µM*,-77.5*,?,?
CCc1nc(SCC(=O)O)c(C#N)c2c1CCCC2,1.3%,72.2%,-18.4%,0.6,8.3%,-9.2%
O=C(Nc1cccc(N=Cc2cc(Cl)cc(Br)c2O)c1)c1ccco1,?,22.1%,?,-54.7*,7.1%,-23.7%
O=C(Nc1ccc(-c2ccccc2)cc1)c1c[nH]c2ccccc12,-24.6%,nt,nt,nt,nt,nt
Cc1ccc(NC(=S)NNc2ncc(C(F)(F)F)cc2Cl)cc1,-9.8%,145.3%,-12.1%,-6.5,-12.5%,-12.0%
Nc1cc(=O)[nH]c(SCC(=O)N2N=C(c3ccc(Cl)cc3)CC2c2ccco2)n1 (configuration not stated),39.8µM*,?,?,-2.8,24.7%,-4.4%
CC(C)[C@H](NS(=O)(=O)c1ccccc1)C(=O)OCC(=O)N1N=C(c2ccc(Cl)cc2)CC1c1ccco1 (some centres not stated),39.8µM*,-0.6%,-15.6%,?,-0.3%,-23.2%
CCCCCCn1c(-c2cccs2)n[nH]c1=S,28.2µM*,5.7%,-16.3%,-15.8,5.0%,6.7%
O=C(O)C(Cc1ccccc1)N1C(=O)/C(=C/c2cccnc2)SC1=S (configuration not stated),?,?,6.7%,-14.6,8.7%,-7.9%
CCC(NC(=S)NCc1ccc(F)cc1)c1ccc(C)cc1 (configuration not stated),?,13.7%,-12.4%,-8.2,-18.6%,1.4%
O=C(CCN1CCN(c2ccccc2)CC1)N/N=C/c1ccc(O)c(O)c1O,?,1.26µM*,22.4µM*,-68.8*,2.82µM*,3.55µM*
COc1ccc(CCNC(=O)CCc2c(C)nn(CC(C)C)c2C)cc1OC,5.1%,nt,nt,nt,nt,nt
O=C(O)/C=C\C(=O)Nc1cc(O)ccc1[N+](=O)[O-],12.6%,-19.6%,-10.3%,-74.7*,3.0%,-12.8%
CCCCN(C(=O)c1cc(-c2ccco2)nc2ccccc12)c1c(N)n(CCCC)c(=O)[nH]c1=O,?,17.8µM*,50.1µM*,-56.5*,nt,79.4µM*
Cn1c(=O)[nH]c(=O)c2c1nc(SCCN1CCCCC1)n2CCc1ccccc1,-24.9%,nt,nt,nt,nt,nt
COc1ccc(N(CCN2C(=O)c3ccccc3C2=O)C(=O)c2cccc([N+](=O)[O-])c2)cc1,-16.3%,-15.0%,?,-0.1,0.159µM*,2.5%[60.1 µM]
COc1ccccc1CN1Cc2cc(NC(=O)c3ccc4c(c3)OCO4)ccc2OC(C)C1=O (configuration not stated),1.9%,nt,nt,nt,nt,nt
CSc1ccc(/C=N/Nc2ccc(F)cc2)cc1,1.26µM*,nt,nt,nt,nt,nt
CC1CCCCC12NC(=S)N(c1ccccc1)N2 (configuration not stated),5.01µM*,0.5%,-4.3%,-6.4,28.2%,-1.1%
O=C(/C=C/c1cccc([N+](=O)[O-])c1)c1ccccc1OC(F)F,-37.0%,nt,nt,nt,nt,nt
Cc1ccc2c(=O)c(-c3nc(-c4cccc(F)c4)no3)cn(CC(=O)NCc3ccco3)c2n1,10µM*,nt,nt,nt,nt,nt
COC1=CCC2([N+](=O)[O-])CN(CCO)CC1([N+](=O)[O-])C2 (configuration not stated),4.2%,4.0%,-9.5%,2.7,0.199µM*,-13.6%
SMILES,12-LOX inh,POLI inh,POLH inh,PI5P4K alpha inh,POLB inh,Pol kappa inh
Cc1nn(CC(=O)NCCc2cccs2)c(=O)c2nn(-c3ccccc3)c(C)c12,-9.5%,35.5µM*,-24.6%,-28.0,?,-15.7%
O=C(c1c[nH]c2ccc(S(=O)(=O)Nc3ccccc3F)cc2c1=O)N1CCCCCC1,-16.5%,?,-0.2%,nt,16.5%,-15.4%
CC(=O)N1CCN(c2ccc(NCc3ccc(C)s3)cc2)CC1,?,50.1µM*,-16.0%,-0.4,3.9%,-4.5%
CCN1/C(=C/c2ccc3cc(C)ccc3[n+]2CC)Sc2ccccc21,44.7µM*,?,?,-6.3,?,-34.0%
CN(C)CCN1C(=O)c2cccc3cc(N)cc(c23)C1=O,-6.4%[57.4 µM],nt,nt,nt,nt,nt
COC(=O)c1ccccc1NC(=O)c1noc2c1CSc1ccccc1-2,-5.7%,-10.1%,-10.4%,nt,22.8%,-22.0%
CCOCc1cnc(C)nc1NCC(=O)c1c(C)[nH]c2ccc(OC)cc12,12.6µM*,20.8%,-10.6%,nt,-0.1%,-3.0%
O=C1C(C=Nc2ccccc2O)=C(O)c2ccccc21,0.9%,7.9%,-10.7%,nt,35.5µM*,0.0%
COc1cc(NC(=O)Cc2c(C)c3c(OC)cc(OC)cc3oc2=O)cc(OC)c1,-0.8%,nt,nt,nt,nt,nt
CCOc1ccc(C(=O)C2CCN(CC(=O)Nc3nccs3)CC2)cc1,4.1%,31.1%,-9.8%,0.9,-2.6%,-1.8%
CCCNC(=O)CN1CCN(Cc2ncc(-c3ccccc3)o2)CC1,9.4%,nt,nt,nt,nt,nt
COc1ccc(OC)c(NC2c3ccccc3C(=O)N2Cc2ccccc2Cl)c1 (configuration not stated),-27.4%,nt,nt,nt,nt,nt
COc1cc(C2C(C(=O)c3cc4ccccc4o3)=C(O)C(=O)N2c2cc(C)on2)cc(OC)c1OC (configuration not stated),10µM*,2.0%,-7.8%,-7.8,-14.0%,9.8%
CC(O)CN=c1cc(-c2ccccc2)oc2ccc(Cl)cc12 (configuration not stated),426.3%,?,-1.6%,-0.2,?,-2.1%
Cc1ccc2c(c1C)NC(C)CC2C (configuration not stated),4.47µM*!,4.4%,-10.9%,-3.4,-29.1%,-6.9%
Cc1ccc(N=C2NC(=O)/C(=C/c3cccn3C)S2)cc1C,58.3%,0.7%,-4.8%,-9.8,-1.1%,-0.5%
c1ccc(CN2CCN(c3nc(NCc4ccco4)c4ccccc4n3)CC2)cc1,39.8µM*,-8.8%,-12.5%,8.2,2.1%,-10.9%

# Compound activity from PubChem.
